For some of these results: Potency and affinity values are given separately. The source made the active and inactive calls. Unless noted, how the calls were made is not given here.
Tests used:
[1] = antimalarial activity against Dd2 strain (AID 2302;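 active means growth inhibition above 50% at the single 2 µM test dose, taken to imply half-maximal potency below 2 µM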;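 further: 0% = DMSO untreated growth and 100% = chloroquine plus artemisinin killed control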); conditions: P. falciparum Dd2 in RBCs, LDH growth readout, 72 h; at 2 µM; active compounds read high
[2] = human hepatoma cell viability loss – ATP luminescence, cytotoxicity control for P. falciparum antimalarial project, primary screen (AID 2303;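 active means inhibition above 50%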;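 further: 0% = DMSO wells and 100% = digitonin-killed cells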); conditions: HepG2 viability, 24-48 h, at 10 µM, active compounds read high
[3] = target: L-lactate dehydrogenase (Plasmodium falciparum (isolate CDC / Honduras)) (UniProt Q27743); assay: PfLDH activity inhibition – cell lysate, 3D7 strain, counter-screen for P. falciparum growth inhibition project (AID 2304);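 further: 0% = vehicle and 100% = reference inhibitor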; conditions: P. falciparum 3D7 crude extract, LDH APAD/NBT absorbance; at 2 µM; active compounds read high
[4] = inhibition of 3D7 malaria parasite growth – strain 3D7 (AID 2306);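 further: 0% = DMSO wells and 100% = chloroquine plus artemisinin control wells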; conditions: P. falciparum 3D7 erythrocytic growth, LDH absorbance, 72 h; at 2 µM; active compounds read high
[5] = target: Calcium-dependent protein kinase 1 (Plasmodium falciparum (isolate 3D7)) (UniProt P62344); assay: PfCDPK1 kinase inhibitors, biochemical, TCAMS library (AID 1159585; cut-off not given, nearly all actives have IC50 up to about 0.98 µM;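 further: inhibitors leave more ATP so luminescence rises with inhibition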); conditions: recombinant PfCDPK1, Kinase-Glo ATP depletion luminescence
[6] = target: Plasmodium falciparum protein kinase 6 (PK6, PF3D7_1337100) (UniProt Q8IDW1); assay: PfPK6 kinase inhibitors, biochemical, TCAMS library (AID 1159586); conditions: recombinant PfPK6, Kinase-Glo ATP depletion luminescence
[7] = target: Protein kinase 7 (PK7), Plasmodium falciparum 3D7 (PF3D7_0213400) (UniProt Q7YTF7); assay: inhibition of Plasmodium PK7 catalytic activity – biochemical, TCAMS antimalarial set, Kinase-Glo luminescence (AID 1159587); conditions: recombinant PfPK7, Kinase-Glo ATP depletion luminescence
[8] = target: Calcium-dependent protein kinase 4 (Plasmodium falciparum (isolate 3D7)) (UniProt Q8IBS5); assay: PfCDPK4 kinase inhibitors, biochemical, TCAMS library (AID 1159588; cut-off not given, nearly all actives have IC50 up to about 0.91 µM); conditions: recombinant PfCDPK4, Kinase-Glo ATP depletion luminescence
Chain of Calcium-dependent protein kinase 4 (Plasmodium falciparum (isolate 3D7)) (Q8IBS5 whole entry, looked up): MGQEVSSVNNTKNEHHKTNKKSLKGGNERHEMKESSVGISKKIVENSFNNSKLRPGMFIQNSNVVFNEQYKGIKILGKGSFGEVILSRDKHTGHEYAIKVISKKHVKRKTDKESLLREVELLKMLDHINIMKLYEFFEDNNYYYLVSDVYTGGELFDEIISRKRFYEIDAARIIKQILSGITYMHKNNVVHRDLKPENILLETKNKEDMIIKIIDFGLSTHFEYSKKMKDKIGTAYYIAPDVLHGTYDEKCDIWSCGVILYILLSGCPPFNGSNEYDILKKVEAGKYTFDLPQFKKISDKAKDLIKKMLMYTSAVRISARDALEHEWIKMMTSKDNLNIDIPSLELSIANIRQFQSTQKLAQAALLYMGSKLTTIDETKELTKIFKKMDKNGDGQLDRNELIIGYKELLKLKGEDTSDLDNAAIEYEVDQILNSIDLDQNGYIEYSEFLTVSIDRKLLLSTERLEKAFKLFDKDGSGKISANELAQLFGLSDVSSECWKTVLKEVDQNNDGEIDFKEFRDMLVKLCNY

Chain of L-lactate dehydrogenase (Plasmodium falciparum (isolate CDC / Honduras)) (Q27743 whole entry, looked up): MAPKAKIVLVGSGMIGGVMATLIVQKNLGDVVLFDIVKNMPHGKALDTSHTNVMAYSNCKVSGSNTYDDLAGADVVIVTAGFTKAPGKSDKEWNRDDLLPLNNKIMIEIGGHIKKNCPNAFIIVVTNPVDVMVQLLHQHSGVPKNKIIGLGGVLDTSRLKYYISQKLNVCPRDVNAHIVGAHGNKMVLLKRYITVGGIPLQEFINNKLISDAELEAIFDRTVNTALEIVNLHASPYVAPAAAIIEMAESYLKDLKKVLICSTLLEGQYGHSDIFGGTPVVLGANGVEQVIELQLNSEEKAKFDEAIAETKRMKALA
Chain of Plasmodium falciparum protein kinase 6 (PK6, PF3D7_1337100) (Q8IDW1 1-305): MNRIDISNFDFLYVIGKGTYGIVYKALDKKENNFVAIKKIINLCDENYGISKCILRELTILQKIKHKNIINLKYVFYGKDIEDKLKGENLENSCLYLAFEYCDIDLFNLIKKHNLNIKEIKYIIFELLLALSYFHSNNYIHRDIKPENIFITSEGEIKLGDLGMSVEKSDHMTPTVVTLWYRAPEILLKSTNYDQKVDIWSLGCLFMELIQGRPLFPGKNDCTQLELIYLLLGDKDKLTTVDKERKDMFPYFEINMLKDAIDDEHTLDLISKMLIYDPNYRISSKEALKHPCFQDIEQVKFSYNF
Chain of Protein kinase 7 (PK7), Plasmodium falciparum 3D7 (PF3D7_0213400) (Q7YTF7 1-343): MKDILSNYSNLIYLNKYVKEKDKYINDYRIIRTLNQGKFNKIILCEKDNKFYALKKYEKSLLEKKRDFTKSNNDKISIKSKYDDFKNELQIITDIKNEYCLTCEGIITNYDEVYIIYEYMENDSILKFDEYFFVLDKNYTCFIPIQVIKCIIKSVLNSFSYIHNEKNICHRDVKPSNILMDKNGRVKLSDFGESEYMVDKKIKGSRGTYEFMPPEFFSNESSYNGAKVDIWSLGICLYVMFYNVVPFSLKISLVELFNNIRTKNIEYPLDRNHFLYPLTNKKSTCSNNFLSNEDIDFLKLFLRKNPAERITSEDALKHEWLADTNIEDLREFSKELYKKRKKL
Chain of Calcium-dependent protein kinase 1 (Plasmodium falciparum (isolate 3D7)) (P62344 whole entry, looked up): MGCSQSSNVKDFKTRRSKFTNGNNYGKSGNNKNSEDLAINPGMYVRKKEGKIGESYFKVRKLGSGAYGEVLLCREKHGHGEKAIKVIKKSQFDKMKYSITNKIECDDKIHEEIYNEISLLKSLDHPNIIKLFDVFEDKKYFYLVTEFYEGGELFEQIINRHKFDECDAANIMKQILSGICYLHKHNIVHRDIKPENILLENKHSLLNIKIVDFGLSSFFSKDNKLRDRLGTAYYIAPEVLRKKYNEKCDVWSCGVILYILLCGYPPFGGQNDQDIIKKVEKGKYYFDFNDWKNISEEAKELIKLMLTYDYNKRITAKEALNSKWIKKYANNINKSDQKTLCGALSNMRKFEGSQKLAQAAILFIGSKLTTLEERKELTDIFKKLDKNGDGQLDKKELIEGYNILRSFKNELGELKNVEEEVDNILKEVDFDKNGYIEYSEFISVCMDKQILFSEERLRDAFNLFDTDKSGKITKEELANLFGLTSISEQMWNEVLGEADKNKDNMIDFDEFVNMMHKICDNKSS

O=C(Nc1ccc(-c2ccccc2)cc1)Nc1cccc(OCCN2CCCC2)c1
inactive: growth inhibition [1] 14% | inhibition [2] 11% | inhibition [3] -2% | outcome [5] | outcome [6] | outcome [7] | outcome [8]
active: growth inhibition [4] 94%

CNC(=O)c1cnc(Nc2ccc(N3CCOCC3)cc2)nc1Nc1cccc(OC)c1
active: growth inhibition [4] 96%
inactive: growth inhibition [1] 41% | inhibition [2] 2% | inhibition [3] -2% | outcome [5] | outcome [6] | outcome [7] | outcome [8]

CCc1ccc(-c2nc3cc(NC(=O)c4ccc([N+](=O)[O-])o4)ccc3o2)cc1
active: growth inhibition [1] 80% | growth inhibition [4] 97%
inactive: inhibition [2] 4% | inhibition [3] 3% | outcome [5] | outcome [6] | outcome [7] | outcome [8]

C/C=C/COc1ccc(-c2c(C)[nH]c(C)c(Cl)c2=O)cc1
active: growth inhibition [1] 97% | growth inhibition [4] 97%
inactive: inhibition [2] 0% | inhibition [3] 2% | outcome [5] | outcome [6] | outcome [7] | outcome [8]

Cc1cccc2[nH]c(-c3cccc(-c4ccc(NC(=O)Cc5ccccn5)cc4)c3)nc12
inactive: inhibition [2] 25% | inhibition [3] 3% | outcome [5] | outcome [6] | outcome [7] | outcome [8]
active: growth inhibition [1] 57% | growth inhibition [4] 94%

Nc1c2ccccc2nc2ccc(Cl)cc12
active: growth inhibition [1] 100% | inhibition [2] 55% | growth inhibition [4] 101%
inactive: inhibition [3] 6% | outcome [5] | outcome [6] | outcome [7] | outcome [8]

OCc1c(Cl)cc(Cl)cc1CNCCCNc1nc2ccccc2[nH]1
active: growth inhibition [4] 102%
inactive: growth inhibition [1] 2% | inhibition [2] -6% | inhibition [3] -2% | outcome [5] | outcome [6] | outcome [7] | outcome [8]

CC(c1cccc(S(=O)(=O)NCc2ccc(Cl)cc2Cl)c1)N1CCC(N2CCCCC2)CC1 (stereo not given)
active: growth inhibition [4] 100%
inactive: growth inhibition [1] 40% | inhibition [2] 36% | inhibition [3] -2% | outcome [5] | outcome [6] | outcome [7] | outcome [8]

Cc1nc2nc(N)nc(N)c2c(C)c1Cc1cccs1
inactive: growth inhibition [1] 2% | inhibition [3] -1% | outcome [5] | outcome [6] | outcome [7] | outcome [8]
active: inhibition [2] 66% | growth inhibition [4] 95%

CCCCCn1c(Sc2ccc(C#N)c([N+](=O)[O-])c2)nnc1-c1cccs1
active: growth inhibition [4] 91%
inactive: growth inhibition [1] 38% | inhibition [2] 19% | inhibition [3] -1% | outcome [5] | outcome [6] | outcome [7] | outcome [8]

CN1CCN(CCCN(Cc2ccc(-c3cccc(CNC4CCCC4)c3)cc2)C(=O)Nc2ccccc2)CC1
inactive: inhibition [2] 28% | inhibition [3] -3% | outcome [5] | outcome [6] | outcome [7] | outcome [8]
active: growth inhibition [1] 76% | growth inhibition [4] 92%

Clc1ccc(NC(=NCCCCCCCN=C(Nc2ccc(Cl)cc2)Nc2ccc(Cl)cc2)Nc2ccc(Cl)cc2)cc1
inactive: inhibition [3] 0% | outcome [5] | outcome [6] | outcome [7] | outcome [8]
active: growth inhibition [1] 99% | inhibition [2] 100% | growth inhibition [4] 101%

O=C(Nc1ccc(F)cc1F)NC1CCN(c2ccnc3cc(Cl)ccc23)C1 (stereo not given)
active: growth inhibition [1] 82% | growth inhibition [4] 100%
inactive: inhibition [2] 25% | inhibition [3] 1% | outcome [5] | outcome [6] | outcome [7] | outcome [8]

O=C(c1csc(-c2cccnc2)n1)N1CCc2cc3nccc(N4CCN5CCC[C@H]5C4)c3cc21
inactive: inhibition [2] -7% | inhibition [3] -3% | outcome [5] | outcome [6] | outcome [7] | outcome [8]
active: growth inhibition [1] 78% | growth inhibition [4] 97%

O=C1C2=C(Nc3ccccc3SC2c2ccccc2)c2ccccc21 (stereo not given)
active: growth inhibition [1] 94% | growth inhibition [4] 86%
inactive: inhibition [2] 5% | inhibition [3] -7% | outcome [5] | outcome [6] | outcome [7] | outcome [8]

CN1CCCN(Cc2ccc(-c3ccc(NS(=O)(=O)c4cccc5cccnc45)cc3)cc2)CC1
inactive: inhibition [2] 35% | inhibition [3] 5% | outcome [5] | outcome [6] | outcome [7] | outcome [8]
active: growth inhibition [1] 85% | growth inhibition [4] 99%

CNCCNCc1cccc(-c2ccc(-c3nc4c(C)cccc4[nH]3)cc2)c1
inactive: growth inhibition [1] 21% | inhibition [2] 17% | inhibition [3] -1% | outcome [5] | outcome [6] | outcome [7] | outcome [8]
active: growth inhibition [4] 98%

O=c1cc(NCCCNCc2ccccc2-c2ccccc2)[nH]c2ccccc12
active: growth inhibition [4] 88%
inactive: growth inhibition [1] 46% | inhibition [2] 0% | inhibition [3] -1% | outcome [5] | outcome [6] | outcome [7] | outcome [8]

O=c1cc(NCCCNCc2csc(Br)c2Sc2ccc(Cl)cc2)[nH]c2ccccc12
active: growth inhibition [1] 83% | growth inhibition [4] 95%
inactive: inhibition [2] 5% | inhibition [3] 7% | outcome [5] | outcome [6] | outcome [7] | outcome [8]

Clc1cccc(C23N=C(Nc4nc5ccccc5[nH]4)NC2(c2ccccc2)NC(Nc2nc4ccccc4[nH]2)=N3)c1 (stereo not given)
active: growth inhibition [1] 88% | growth inhibition [4] 85%
inactive: inhibition [2] -3% | inhibition [3] -3% | outcome [5] | outcome [6] | outcome [7] | outcome [8]
